# From PubChem BioAssay
# This is a sample that favours compounds with a hit; in the whole collection about 9.2% have one here.
# ELG1 repair inh: blocks ELG1-dependent DNA repair in HEK293T cells. HEK293T ELG1-luciferase reporter, luminescence, 16 h; DNA damage induced by 5-fluorouridine. Potency, µM (doses to about 46.1 µM), actives largely listed as inhibitors. hit rate 2.3% among 330,000; note: nearly all actives have a fitted effect of over 55% in size
#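 In this reporter screen, reduction of luminescence relative to DMSO vehicle indicated activity. Compounds and 5-fluorouridine were added together to 2,000 cells per well, incubated for 16 hr at 37 °C, then developed with ONE-Glo.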
# SMN2 splice up: increases expression of the SMN2 splice variant; HEK293 SMN2-luciferase splicing reporter, luminescence, 30-36 h; Potency, µM (highest dose often 46.1 µM), usual class: activators; hit rate 2.8% among 210,000; note: nearly all actives have a fitted effect of over 55% in size
#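 HEK293 cells carry an SMN2 minigene-luciferase reporter in which exon 7 inclusion puts luciferase in frame. Cells were seeded at 2000 cells/well, attached for 10-12 hours, then exposed to compounds for 30-36 hours at 37C before ONE-Glo luminescence.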
# FLuc modulator: counter-screen for miR-21 project: firefly luciferase inhibitors or activators. P08659. Potency, µM (doses to about 57.5 µM), usual class: inhibitors. purified FLuc, Km substrates, luminescence inhibition. hit rate 6.9% among 360,000; note: nearly all actives have a fitted effect of over 55% in size
# Target sequence (P08659 whole entry, looked up): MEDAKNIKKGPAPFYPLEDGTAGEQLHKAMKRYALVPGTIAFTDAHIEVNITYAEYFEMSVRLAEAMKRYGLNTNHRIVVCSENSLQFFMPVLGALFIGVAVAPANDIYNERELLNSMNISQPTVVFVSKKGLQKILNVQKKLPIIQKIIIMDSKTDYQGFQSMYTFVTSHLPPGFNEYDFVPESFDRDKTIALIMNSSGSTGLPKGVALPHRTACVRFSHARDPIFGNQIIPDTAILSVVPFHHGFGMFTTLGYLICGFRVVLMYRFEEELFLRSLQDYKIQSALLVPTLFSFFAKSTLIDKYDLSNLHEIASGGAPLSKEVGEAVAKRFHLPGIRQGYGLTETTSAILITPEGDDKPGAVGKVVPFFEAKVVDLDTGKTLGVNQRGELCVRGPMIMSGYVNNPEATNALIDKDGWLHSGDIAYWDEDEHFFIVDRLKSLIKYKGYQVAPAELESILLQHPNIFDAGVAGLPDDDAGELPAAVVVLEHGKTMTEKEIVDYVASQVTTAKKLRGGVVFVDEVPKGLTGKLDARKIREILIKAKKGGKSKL
#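 Biochemical qHTS of compounds, final roughly 60 µM downward over six points, against 10 nM purified firefly luciferase using Km concentrations of substrates (10 uM D-luciferin, 10 uM ATP) in Tris acetate pH 7.5 buffer; luminescence output.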
# ELG1 genotoxic: genotoxicity induction in ELG1-luciferase HEK293T cells; hit rate 1.3% among 330,000; AID 504466; Potency, µM (titrated, usually from 46 µM), most hits filed as activators; HEK293T ELG1-luciferase reporter, luminescence, 16 h; note: nearly all actives have a fitted effect of over 60% in size
#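 HEK293T cells expressing luciferase-tagged ELG1 were exposed to compound or DMSO vehicle for 16 hr at 37 °C and 5% CO2. Luciferase activity was then measured with ONE-Glo after 30 min at room temperature.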
# Rab9 promoter act: activators of Rab9 promoter | Huh7 Rab9 promoter-luciferase reporter, luminescence, 24 h | Potency, µM (highest dose often 9.22 µM), actives largely listed as activators | hit rate 2.8% among 320,000; note: nearly all actives have a fitted effect of over 60% in size
#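 Cell-based reporter: Huh7 stable for Rab9 promoter-driven luciferase, plated in reduced-serum medium with 10% FBS at 1500 cells/well, compound-treated 24 h at 37 °C, luminescence read after 10 min reagent.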
# NPC1 prom act: activators of NPC1 promoter; Huh7 NPC1 promoter luciferase reporter, 24 h; hit rate 2.4% among 320,000; AID 485313; Potency, µM (series often up to 9.22 µM), actives largely listed as activators; note: nearly all actives have a fitted effect of over 60% in size
#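 Stable NPC1-promoter luciferase Huh7 line; cpd (DMSO) 24 h, 37 °C, 5% CO2; Amplite luciferase reagent 10 min RT; luminescence readout. qHTS format.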
# Numbers stand for hits; - = inactive; ? = inconclusive; . = no result shown; [ ] = dose if it differs, or a comment. Calls come from the whole dose curve; as a rule, active = well fitted curve in the direction sought with a large enough effect; inconclusive = small, poorly fitted or top-dose-only effect, or another doubt; inactive = no such curve, though single readings can be large; an effect the other way counts as inactive or inconclusive.
SMILES,ELG1 repair inh,SMN2 splice up,FLuc modulator,ELG1 genotoxic,Rab9 promoter act,NPC1 prom act
Cc1cccc(NC(=O)CNC(=O)COC(=O)C2CC2C)c1C (centres undefined),-,.,.,-,.,.
Cc1nc2nc(-c3ccc(Cl)cc3)cn2nc1C,?,0.71µM,1.1µM,?,0.35µM,?
CCC(=O)N1CCc2cc(Br)cc(S(=O)(=O)CCC(=O)Nc3ccc(C)c(C)c3)c21,.,.,-,.,.,.
COC(CNC(=O)c1cccnc1)OC,-,.,-,-,-,-
O=C(O)CCC(=O)Nc1ccc(-c2csc(Nc3cccc4ccccc34)n2)cc1,-,.,-,-,-,-
CCc1ccc2nc(N3CCN(C(=O)C(C)(C)C)CC3)sc2c1,-,.,15µM,-,-,-
COc1cc(/C=C/c2nc3ccccc3s2)cc(OC)c1O,?,-,19µM,18.3µM,?,-
CC1CCCC(C)N1/N=C/c1ccc(C#N)cc1 (centres undefined),-,-,-,-,-,-
CC/C(C)=N\Nc1nc(-c2cc3cc(OC)ccc3oc2=O)cs1,?,.,17µM,-,?,?
COc1cc(/C=C2/N=C(c3ccccc3F)OC2=O)cc(Cl)c1OS(C)(=O)=O,-,-,8.5µM,-,-,-
COc1c(C)cc(S(=O)(=O)Nc2cccc(-c3ccc(N4CCOCC4)nn3)c2)c(C)c1C,.,.,15.1µM,.,.,.
COc1ccc(CCNC(=O)c2cccn2C)cc1,-,.,-,-,-,-
O=C(Nc1ccc(S(=O)(=O)N2CCCCC2)cc1)c1ccccc1F,-,.,-,-,-,-
COc1ccc(NC(=O)CN2C(=O)NC(c3ccccc3)(c3ccccc3)C2=O)cc1,-,.,21µM,-,-,-
O=[N+]([O-])c1ccccc1Nc1nc(-c2cccnc2)cs1,-,.,10.7µM,?,-,?
Nc1ccccc1NC(=O)NC(=O)c1ccccc1,?,.,11µM,?,2.2µM,?
CCOC(=O)c1cc(-c2ccc(OC)cc2)n[nH]1,?,.,17µM,?,?,?
COc1cccc(OC)c1C(=O)Nc1nc2cc3c(cc2s1)OCO3,-,.,-,-,-,-
CC1=CC(=O)O[C@@H]1[C@@]1(C)C[C@H]2OC(=O)C[C@H]3[C@@H](C)C(=O)C(O)=C1[C@@]23CO,18.3µM,.,-,-,-,-
Cc1cc(C(=O)N/N=C/c2c(C)nn(-c3ccccc3)c2C)n[nH]1,?,.,17µM,-,-,-
COc1ccccc1C/C(N)=N/OC(=O)COc1ccccc1C,.,.,-,.,-,-
CCOC(=O)C(=O)Nc1cc(C)on1,?,.,1.7µM,?,1.6µM,2.8µM
CCCCOC(=O)c1ccc(NC(=O)CSc2nnnn2C)cc1,-,.,-,-,-,-
O=C(NCc1ccc(F)cc1)C1CCN(c2ncnc3c2nc2n3CCCCC2)CC1,.,.,-,.,.,.
COc1cc(/C=N/N2C(=O)c3ccccc3C2=O)ccc1O,-,-,12µM,-,-,-
SMILES,ELG1 repair inh,SMN2 splice up,FLuc modulator,ELG1 genotoxic,Rab9 promoter act,NPC1 prom act
c1ccc(CSc2ccc(-c3ccc4c(c3)OCO4)nn2)cc1,?,17.8µM,2.69µM,?,3.16µM,3.55µM
CCCCNC(=O)CNC(=O)c1nn(-c2ccc(OC)cc2OC)c(=O)c2ccccc12,-,.,-,-,-,-
O=C(Nc1ccc(F)cc1)N(CCCN1CCOCC1)Cc1cc2cc3c(cc2[nH]c1=O)OCCO3,?,-,-,-,-,-
COc1ccc(-c2cc(C)no2)cc1S(=O)(=O)N1CCN(c2ccc(C(C)=O)cc2)CC1,.,.,-,.,.,.
Nc1nc(-c2ccccc2)c(N=Nc2ccc(Cl)cc2)s1,-,-,-,-,-,-
Cc1cc2nc(-c3ccc(NC(=O)C(C)C)cc3)oc2cc1C,?,2.8µM,0.85µM,0.82µM,0.63µM,0.45µM
Cc1ccc(NC(=O)N/C=C/c2ccccc2)cc1,?,14µM,2.1µM,?,1.4µM,0.89µM
C[N+](C)(C)c1ncnc2c1ncn2[C@@H]1C[C@H](O)[C@@H](CO)O1,.,-[9.22 µM],.,.,.,.
N#Cc1c(N)nc2c(c1N)CC(CO)O2 (centres undefined),-,-,-,-,-,-
CSc1cccc(NC(=O)Cn2ncn3c(cc4ccccc43)c2=O)c1,.,-,-,.,.,.
Cc1ccc(C(=O)NNC(=O)c2ccccc2O)cc1S(=O)(=O)N1CCCCC1,-,.,?,-,-,-
COc1ccc2[nH]c(=O)c(NC(N)=S)nc2c1,?,-,-,-,-,-
COc1cc(-c2noc(-c3cc(C(C)C)[nH]n3)n2)cc(OC)c1OC,.,.,-,.,.,.
O=C1C=C(NCCO)C(=O)c2cnccc21,.,-,.,.,.,.
COc1ccccc1NC(=S)N(Cc1ccco1)Cc1cc2cccc(C)c2[nH]c1=O,16µM,-[1.84 µM],-,-,-,-
CN=c1scc(C)n1/N=C/c1ccc(O)c(O)c1O,?,-,1.51µM,?,-,-
COc1ccc(Cl)cc1NC(=O)CN(C)C(=O)CCSc1ccc(C)cc1,?,.,19µM,-,-,-
Cn1ccsc1=NC(=O)c1ccc(OC(F)(F)F)cc1,?,.,9.5µM,?,4.5µM,?
COc1ccc(N2CCN(C3(c4ccccc4)C(=O)c4ccccc4C3=O)CC2)cc1,.,-,-,.,.,.
Cc1c(C(=O)Nc2ccc(N3CCOCC3)cc2)oc2ccccc12,?,-,1.9µM,-,4.5µM,4µM
COCCN1Cc2cccc(C(=O)Nc3ccc(-c4nc5ccccc5[nH]4)cc3)c2C1=O,?,-,-,-,-,-
CCN(CC)S(=O)(=O)c1ccc(OC)c(NC(=O)CC2CCCC2)c1,-,.,-,-,-,-
O=c1c2c(nc3c(-c4ccc(Cl)cc4)c[nH]n13)CCC2,13µM,-,?,-,-,-
NS(=O)(=O)c1ccc(NC(=O)C(Sc2ccccc2)c2ccccc2)cc1 (centres undefined),-,-,-,-,-,-
CCOc1cc(C2C(C#N)=C(N)Oc3n[nH]c(C)c32)ccc1OCCN1CCOCC1 (centres undefined),-,-,-[2.3 µM],-,-,4µM
SMILES,ELG1 repair inh,SMN2 splice up,FLuc modulator,ELG1 genotoxic,Rab9 promoter act,NPC1 prom act
Cc1cc(C)nc(N/N=C/c2ccccc2Cl)n1,?,.,?,-,?,-
CC(=O)c1cccc(OCc2cc(C(=O)N(C)CCC3CCOCC3)no2)c1,?,.,17µM,-,?,-
CC(=O)c1cccc(NC(=S)NC(=O)c2ccc(C)cc2)c1,?,11.2µM,10.7µM,?,1.41µM,3.16µM
Cc1ccc(NC2=Nc3ccccc3CS2)cc1,?,.,0.48µM,?,0.32µM,0.32µM
Cc1nc(NCCOc2ccccc2)sc1C(=O)Nc1ccccc1,?,.,?,-,?,2.8µM
Cc1ccc(CNc2ncnc3c2cnn3-c2ccc(Cl)cc2)cc1,.,.,-,.,.,.
Clc1ccc(CSc2ncn[nH]2)cc1,-,-,-,-,-,-
Nc1nc2nccc(-c3ccc(Cl)cc3)n2n1,?,-,12µM,?,?,?
Cc1ccccc1OCCn1c(=N)n(C(C)C)c2ccccc21,.,-,-,.,.,.
COCC(C)N=C1NN=C(c2ccc(NC(C)=O)cc2)CS1 (centres undefined),?,?,?,-,?,-
